# Measurements reported in PubChem BioAssay (NCI).
# About 83,000 compounds went through this panel and 20% of them were active in at least one assay; those are over-represented in the sample as a whole.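 Single-concentration screen, 48 h exposure, 96-well plates. Endpoint: percent growth. Below 10 = active.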 A number with no mark means an inactive call. The source made the active and inactive calls.
# System: MALME-3M melanoma
# Assay: NCI-60 one-dose screen, 48 h (100 = growth as untreated, 0 = no growth, -100 = all killed)
# Settings: 10 µM unless noted
row,SMILES,growth
1,C=CCC(=O)N[C@H](/C=C/C(=O)O)Cc1ccc(-c2cc(Cl)cc(Cl)c2)cc1,99.9%
2,CCN1CCN(c2cc(C)nc(N(CCCNc3ccnc4cc(Cl)ccc34)Cc3cccs3)n2)CC1,-85.7% (active)
3,COC(=O)CCCNc1c(-c2c(O)c(O)cc3c(O)c(-c4c(C)cc5c(-c6nc7ccccn7c6NCCCC(=O)OC)c(O)c(O)cc5c4O)c(C)cc23)nc2ccccn12,39.9%
4,Cn1ncc(Cl)c1-c1cc(C(=O)N[C@H](CN)Cc2ccc(F)c(F)c2)oc1Cl,-78.6% (active)
5,O=c1[nH]c(N2CCOCC2)nc2scc(-c3ccccc3)c12,88.8%
6,Cc1cc2c(-c3nc4ccccn4c3NC3CCCCC3)c(O)c(O)cc2c(O)c1-c1c(C)cc2c(-c3nc4ccccn4c3NC3CCCCC3)c(O)c(O)cc2c1O,42.5%
7,CC(C)C1CCC(C)C(C2(C#N)C(N)=NC(N)=C2C#N)C1=O (centres undefined),92.3%
8,Cc1cc(N2CCCC2)nc(N(CCCNc2ccnc3cc(Cl)ccc23)Cc2ccc3c(c2)OCO3)n1,-76.9% (active)
9,[2H]C1([2H])[C@H](C)O[C@H](C)C([2H])([2H])N1c1ccc(NC(=O)c2cccc(-c3ccc(OC(F)(F)F)cc3)c2C)cn1,68.2%
10,Cc1cc2c(-c3nc4ccccn4c3NC34CC5CC(CC(C5)C3)C4)c(O)c(O)cc2c(O)c1-c1c(C)cc2c(-c3nc4ccccn4c3NC34CC5CC(CC(C5)C3)C4)c(O)c(O)cc2c1O,7.47% (active)
11,CC[C@H](Nc1ncnc2nc[nH]c12)c1nc2cccc(F)c2c(=O)n1-c1ccccc1,88.9%
12,COC(=O)C1=C(C(=O)OC)C23C=C(C)C1C2=C(C)C1(CC1)[C@@](C)(O)C3=O (some centres undefined),-44.4% (active)
13,c1ccc2c(c1)CCN(NCCN1CCCC1)C2,101%
14,Cc1cc(N(CCNc2ccnc3cc(Cl)ccc23)Cc2cccs2)nc(Cl)n1,-29.4% (active)
15,COc1cc(-c2nc(C(=O)Nc3ccc(C)cc3)nn2-c2ccc(F)c(F)c2)cc(OC)c1OC,89%
16,O=C(Cn1c(=O)ccn(CCCCCCCCOc2ccc(Br)cc2)c1=O)Nc1ccc(Oc2ccc(Cl)cc2)cc1,69.8%
17,Cc1ccc(-c2cc3c(SCC(=O)Nc4cc(C(F)(F)F)ccc4Cl)nccn3n2)cc1,-69.5% (active)
18,CCCc1cc2cc(-n3nc(C)c4c3CC(C)(C)CC4=O)cc(NC3CCC(O)CC3)c2c(=O)[nH]1 (centres undefined),29.9%
19,COc1ccc(C(=O)c2cc(OC)c(OC)c(OC)c2)cc1/C=C/C(=O)c1ccc(F)cc1,65.6%
20,CC(C)=CCc1cc2c(cc1O)C1=C(C(=O)C3=C(C1=O)S(=O)(=O)CCN3)C(C=C(C)C)O2 (centres undefined),-96.1% (active)

row,SMILES,growth
1,CN1CCN(c2nc(NCCNc3ccnc4cc(Cl)ccc34)c3ccccc3n2)CC1,-57.4% (active)
2,COc1ccc(CCCc2c3[n+](cc4c(OC)c(OC)ccc24)CCc2cc4c(cc2-3)OCO4)cc1,94.4%
3,N#Cc1cc2[nH]c3ccc(OC(F)(F)F)cc3c2oc1=O,79.6%
4,CCN1CCN(CCCN(C[C@H]2Cc3ccccc3CN2)[C@H]2CCCc3cccnc32)CC1,113%
5,Clc1ccc2c(NCCCNCc3ccc4c(c3)OCO4)ccnc2c1,-69.6% (active)
6,Cc1cc(N2CCOCC2)nc(N(CCNc2ccnc3cc(Cl)ccc23)Cc2cccs2)n1,-18.4% (active)
7,CCN1CCN(c2cc(C)nc(N(CCCNc3ccnc4cc(Cl)ccc34)Cc3ccc4c(c3)OCO4)n2)CC1,-82.2% (active)
8,COc1cc(-c2cc(-c3ccc(Nc4ccnc5cc(Cl)ccc45)cc3)nc(N3CCOCC3)n2)cc(OC)c1OC,-22.4% (active)
9,COC(=O)C1CCc2sc3ncnc(Nc4cn[nH]c4C(=O)Nc4ccc(CN5CCN(C)CC5)cc4)c3c21 (centres undefined),-72.3% (active)
10,CO/C=C/C(=O)c1cc2cnc3c(=N)cc(NC(=O)C(C)C)c([nH]1)c23,-77.5% (active)
11,CCN1CCN(c2nc(C)cc(N(CCNc3ccnc4cc(Cl)ccc34)Cc3ccc4c(c3)OCO4)n2)CC1,-82.2% (active)
12,N#CC(C#N)=NO,99%
13,C=CC(=O)N(C)[C@H]1C[C@H]2OC(C)(C1OC)n1c3ccccc3c3c4c(c5c6ccccc6n2c5c31)C(=O)NC4 (some centres undefined),-46.7% (active)
14,Cc1ccc(NC(=O)NC(=O)CSc2nc3ccccc3nc2C)cc1,71.1%
15,C=CCn1c(=O)c2cnc(Nc3ccc(N4CCN(C)CC4)cc3)nc2n1-c1cccc(C(C)(C)O)n1,44.8%
16,Clc1ccc2c(NCCNc3nc(N4CCCC4)nc4ccccc34)ccnc2c1,-69.6% (active)
17,Clc1ccc(/C=C/c2cc(N3CCOCC3)c3cc(Cl)c(Cl)cc3n2)cc1,56%
18,Nc1ncnc2c1ccn2-c1cccc(NC(=O)c2ccc(N3CCOCC3)c(C(F)(F)F)c2)c1,65.3%
19,CC12O[C@H](C[C@@H](OC(=O)CCC(=O)O)[C@H]1O)n1c3ccccc3c3c4c(c5c6ccccc6n2c5c31)C(=O)NC4=O,-21.6% (active)
